The record followed here is PubChem BioAssay (Tox21).

The nature of assay [1]: Nuclear factor erythroid 2-related factor 2/antioxidant responsive element (Nrf2/ARE) small molecule agonists: qHTS cell viability counter screen in human keratinocytes (AID 1919968; active = well fitted curve in the direction sought with a large enough effect in the repeat runs; an effect the other way counts as inactive or inconclusive; also: nearly all actives have a fitted effect of over 55% in size; also: potency is read from the fitted curve at half-maximal effect). The essentials: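 Seed 1,500 KeratinoSens cells per well, then incubate 5 h at 37 C/5% CO2. Add compounds in DMSO and incubate 23 h. Add CellTiter-Fluor, wait 1 h and read fluorescence.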
In general terms: Quantitative high-throughput screening tests each substance at several concentrations.

The nature of assay [2]: Nuclear factor erythroid 2-related factor 2/antioxidant responsive element (Nrf2/ARE) small molecule agonists: luciferase reporter gene qHTS assay in human keratinocytes (AID 1919969). Also: nearly all actives have a fitted effect of over 35% in size. Also: potency is read from the fitted curve at half-maximal effect.
Assay [3] addresses Gonadotropin-releasing hormone receptor (Homo sapiens) (UniProt P30968). In words: Human gonadotropin-releasing hormone receptor (GnRHR) small molecule agonists, calcium flux assay in GnRHR-HEK293 cells (AID 1920063). Also: nearly all actives have a fitted effect of over 35% in size. A digest of the protocol:
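Cells: HEK293 stably expressing human GnRHR. Steps: overnight (18 h) culture, 1 h calcium dye loading at 37 C, compound addition, kinetic fluorescence read at 480/540 nm. Each compound tested at 15 concentrations in triplicate.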
For orientation: Calcium flux is commonly read through the fluorescence of an indicator in the cells.

Assay [4] has as its target KiSS-1 receptor (Homo sapiens) (UniProt Q969F8). The experiment in a line: Human kisspeptin (KISS1R) small molecule agonists, calcium flux assay in KISS1R-HEK293 cells (AID 1920064; active = well fitted curve in the direction sought with a large enough effect in the repeat runs; an effect the other way counts as inactive or inconclusive). The essentials: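 Cells plated and incubated 18 h; dye added, 1 h at 37 C; compounds in DMSO pinned in; signal read at 480/540 nm every second for 3 min. Each compound tested at 15 concentrations in triplicate.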

Assay [5] in a line: p53 small molecule agonists, cell-based qHTS assay with human liver microsomes (AID 1963577).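 Also: p53 response element beta-lactamase reporter cells with liver microsomes plus NADPH.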 The essentials:
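Cells carrying a p53-responsive bla reporter were rested 5 h (37 C, 5% CO2) before compound transfer. Human liver microsomes plus NADPH, 0.5 mg/mL final apiece, supplied metabolism during the 16 h 37 C exposure.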

Assay [6] can be described thus: p53 small molecule agonists, cell-based qHTS assay with human liver microsomes: qHTS cell viability counter screen (AID 1963579). Also: nearly all actives have a fitted effect of over 45% in size. The essentials:
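Seed p53RE-bla cells at 4,000 per well; incubate 5 h at 37 C; add compound, human liver microsomes and NADPH; incubate 16 h at 37 C; add CellTiter-Glo; after 30 min at room temperature, read luminescence.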

Assay [7] is described as follows: p53 small molecule agonists, cell-based qHTS assay with rat liver microsomes: qHTS cell viability counter screen (AID 1963580). Also: nearly all actives have a fitted effect of over 45% in size. Also: potency is read from the fitted curve at half-maximal effect. A digest of the protocol:
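HCT-116 p53RE-bla, 4,000 cells/well, 5 h pre-incubation; cpd + rat liver microsomes 0.5 mg/mL + NADPH 0.5 mg/mL (final); 16 h, 37 C; CellTiter-Glo, 30 min RT; luminescence.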

The nature of assay [8]: p53 small molecule agonists, cell-based qHTS assay: qHTS cell viability counter screen (AID 1963581). Also: nearly all actives have a fitted effect of over 45% in size. The essentials:
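Cells: HCT-116 with p53 response element-driven beta-lactamase. Treatment: 16 h, 37 C, compounds in DMSO. Read: CellTiter-Glo luminescence after 30 min RT.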

Assay [9] is described as follows: p53 small molecule agonists, cell-based qHTS assay (AID 1963582; active = well fitted activation curve with a large enough effect in the signal ratio in the repeat runs, not every such curve was filed as active; the % refers to the signal ratio). A digest of the protocol:
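Quantitative HTS in p53RE-bla cells: after a 5 h settling period, compounds delivered in DMSO were left on cells for 16 h at 37 C, and reporter induction was measured as fluorescence following 2 h substrate loading.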

The target of assay [10] is 5-hydroxytryptamine receptor 2A (Homo sapiens) (UniProt P28223). In words: 5-hydroxytryptamine receptor 2A (HTR2A) small molecule antagonists, cell-based qHTS assay (AID 1963586). Also: nearly all actives have a fitted effect of over 45% in size. Also: potency is read from the fitted curve at half-maximal effect. The essentials:
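Antagonist-mode intracellular calcium assay: DOI (4 nM) added after 5 min compound pre-incubation at room temperature to dye-loaded HTR2A-CHO cells. Fluorescence followed for 3 min, sampled every second.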

The target is the same in assay [11]. In words: 5-hydroxytryptamine receptor 2A (HTR2A) small molecule agonists, cell-based qHTS assay (AID 1963587). Also: nearly all actives have a fitted effect of over 30% in size. Also: potency is read from the fitted curve at half-maximal effect. A digest of the protocol:
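Kinetic calcium-flux fluorescence (2 min, 1 sec intervals) after compound addition in agonist mode. HTR2A-CHO cells were cultured 18 h, then dye-loaded 1 h at 37 C.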

Assay [12] concerns the target Muscarinic acetylcholine receptor M1 (Homo sapiens) (UniProt P11229). In words: Cholinergic receptor muscarinic 1 (CHRM1) small molecule antagonists, cell-based qHTS assay (AID 1963588). Also: nearly all actives have a fitted effect of over 40% in size. The essentials: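 CHRM1-CHO calcium-flux assay, antagonist mode. Cells were seeded 18 h, dye-loaded 1 h at 37 C and given compound for 5 min at RT, then acetylcholine was added at 50nM. FDSS fluorescence was read 3 min; 15 concentrations, three runs.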

For assay [13] the target is unchanged. In words: Cholinergic receptor muscarinic 1 (CHRM1) small molecule agonists, cell-based qHTS assay (AID 1963589). Also: nearly all actives have a fitted effect of over 35% in size. The essentials:
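Agonist-mode qHTS in CHO cells stably carrying human muscarinic M1. Intracellular calcium is tracked by fluorescence every second after compound transfer; each compound runs at 15 concentrations in three independent runs.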

Assay [14] in a line: cAMP Responsive Elements (CRE) small molecule agonists, cell-based qHTS assay (AID 1963590). The essentials: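 Agonist mode qHTS in CRE-bla HEK 293T cells: compounds dosed from DMSO for 3 h at 37 C/5% CO2, followed by LiveBLAzer B/G FRET substrate for 2 h at room temperature.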
A short description of assay [15]: cAMP Responsive Elements (CRE) small molecule antagonists, cell-based qHTS assay (AID 1963591; active = well fitted inhibition curve with a large enough effect in the signal ratio in the repeat runs, not every such curve was filed as active; the % refers to the signal ratio). The essentials: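 Antagonist mode: test compounds are co-incubated with the adenylyl cyclase activator NKH477 (0.25 uM final) on CRE-bla HEK293T cells for 3 h at 37 °C, followed by LiveBLAzer substrate loading.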
Assay [16] deals with Beta-2 adrenergic receptor (Homo sapiens) (UniProt P07550). In words: Adrenergic beta2 receptor (ADRB2) small molecule antagonists, cell-based qHTS assay (AID 1963592). Also: series mostly up to about 92 µM; nearly all actives have a fitted effect of over 50% in size. A digest of the protocol: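 Cells (CHO, stable ADRB2 overexpression) incubated 18-20hr at 37C; compounds added from DMSO; agonist mix (1nM isoproterenol, 100uM IBMX, 25uM Ro-20-1724) added; 0.5hr RT; d2-cAMP and anti-cAMP-cryptate added; 1hr RT; 665/615 nm read.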
Sequence of Beta-2 adrenergic receptor (Homo sapiens) (P07550 whole entry, looked up): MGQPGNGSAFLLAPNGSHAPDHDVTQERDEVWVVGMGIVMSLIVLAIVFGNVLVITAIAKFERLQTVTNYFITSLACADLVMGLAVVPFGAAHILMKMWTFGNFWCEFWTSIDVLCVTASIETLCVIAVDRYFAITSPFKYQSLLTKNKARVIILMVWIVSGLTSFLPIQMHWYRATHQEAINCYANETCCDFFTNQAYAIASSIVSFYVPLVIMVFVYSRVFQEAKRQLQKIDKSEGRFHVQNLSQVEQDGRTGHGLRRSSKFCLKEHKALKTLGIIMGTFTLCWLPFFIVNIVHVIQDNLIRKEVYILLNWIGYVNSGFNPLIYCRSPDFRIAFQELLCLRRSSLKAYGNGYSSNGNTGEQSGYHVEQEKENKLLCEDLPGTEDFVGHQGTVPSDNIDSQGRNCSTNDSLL

The target of assay [17] is D(2) dopamine receptor (Homo sapiens) (UniProt P14416). In words: Dopamine D2 receptor (DRD2) small molecule agonists, cell-based qHTS assay (AID 1963594). Also: nearly all actives have a fitted effect of over 35% in size. Also: potency is read from the fitted curve at half-maximal effect. The essentials: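 cAMP accumulation in DRD2-HEK293 cells measured by HTRF after 1 h detection; compounds added 10 min before NKH477 (200nM […]) forskolin-analogue stimulation, 30 min at room temperature, with Ro20-1724 present at 0.1 mM final.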
Sequence of D(2) dopamine receptor (Homo sapiens) (P14416 whole entry, looked up): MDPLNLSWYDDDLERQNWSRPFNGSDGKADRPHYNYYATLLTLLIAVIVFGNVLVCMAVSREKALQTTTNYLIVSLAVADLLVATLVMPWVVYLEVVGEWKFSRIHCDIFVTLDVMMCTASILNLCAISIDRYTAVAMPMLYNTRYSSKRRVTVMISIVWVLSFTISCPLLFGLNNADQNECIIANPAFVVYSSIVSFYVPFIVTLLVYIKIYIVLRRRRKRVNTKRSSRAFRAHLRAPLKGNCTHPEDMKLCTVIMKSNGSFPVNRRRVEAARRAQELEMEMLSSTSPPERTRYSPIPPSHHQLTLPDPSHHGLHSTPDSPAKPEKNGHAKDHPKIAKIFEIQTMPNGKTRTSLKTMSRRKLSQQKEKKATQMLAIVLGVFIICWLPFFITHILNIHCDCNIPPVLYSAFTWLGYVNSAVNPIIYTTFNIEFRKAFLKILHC

For assay [18] the target is unchanged. The experiment in a line: Dopamine D2 receptor (DRD2) small molecule antagonists, cell-based qHTS assay (AID 1963595; active = well fitted inhibition curve with a large enough effect in the signal ratio in the repeat runs, with a control signal flat; the % refers to the signal ratio). A digest of the protocol:
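Cells were plated and grown for 24 h at 37 °C. Ro20-1724 (0.1 mM final) went in first, then compound for 10 min. NKH477 (200 nM) with quinpirole (12 nM) followed for 30 min at RT, then HTRF detection reagents for 1 h.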

Assay [19] concerns the target Beta-2 adrenergic receptor (Homo sapiens) (UniProt P07550). In words: Adrenergic beta2 receptor (ADRB2) small molecule agonists, cell-based qHTS assay (AID 1963593).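 Also: CHO cells stably overexpressing human ADRB2.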 A digest of the protocol: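 CHO cells stably over-expressing ADRB2 were plated overnight at 37C, then dosed with compounds plus a stimulation mix containing 100uM IBMX and 25uM Ro-20-1724 for 0.5hr at room temperature. cAMP was measured by HTRF competition, 1hr.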

Values joined by “and” are separate entries in the source; they are usually repeats but may differ in a detail not shown here. Equal values may be shown once. Inconclusive results are not listed. Active and inactive are the calls of the source. Unless noted, calls follow the shape of the full dose curve.

Sequence of 5-hydroxytryptamine receptor 2A (Homo sapiens) (P28223 whole entry, looked up): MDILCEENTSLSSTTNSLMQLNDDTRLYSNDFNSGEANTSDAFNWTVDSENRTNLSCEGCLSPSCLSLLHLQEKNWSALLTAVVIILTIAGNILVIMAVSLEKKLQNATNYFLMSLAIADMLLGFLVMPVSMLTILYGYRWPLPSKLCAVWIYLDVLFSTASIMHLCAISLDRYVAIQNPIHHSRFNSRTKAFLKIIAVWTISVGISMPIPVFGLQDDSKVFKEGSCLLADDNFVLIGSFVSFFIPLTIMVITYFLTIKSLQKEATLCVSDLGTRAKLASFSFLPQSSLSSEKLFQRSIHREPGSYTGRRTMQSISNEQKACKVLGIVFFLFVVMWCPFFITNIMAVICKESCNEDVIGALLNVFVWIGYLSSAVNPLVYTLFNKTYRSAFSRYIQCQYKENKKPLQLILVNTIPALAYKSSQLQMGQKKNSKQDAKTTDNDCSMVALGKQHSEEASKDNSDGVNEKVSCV
Sequence of Muscarinic acetylcholine receptor M1 (Homo sapiens) (P11229 whole entry, looked up): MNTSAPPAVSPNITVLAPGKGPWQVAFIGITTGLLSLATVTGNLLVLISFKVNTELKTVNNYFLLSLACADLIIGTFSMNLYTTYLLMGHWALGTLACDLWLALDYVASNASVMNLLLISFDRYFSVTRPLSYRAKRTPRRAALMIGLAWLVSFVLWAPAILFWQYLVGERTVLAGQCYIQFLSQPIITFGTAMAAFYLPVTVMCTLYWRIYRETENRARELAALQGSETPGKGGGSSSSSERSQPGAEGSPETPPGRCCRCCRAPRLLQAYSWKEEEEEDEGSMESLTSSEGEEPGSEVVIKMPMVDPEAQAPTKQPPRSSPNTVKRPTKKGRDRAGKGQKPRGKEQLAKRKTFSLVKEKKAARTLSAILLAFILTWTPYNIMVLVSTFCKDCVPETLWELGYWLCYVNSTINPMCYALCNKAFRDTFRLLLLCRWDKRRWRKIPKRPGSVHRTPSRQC
Sequence of Gonadotropin-releasing hormone receptor (Homo sapiens) (P30968 whole entry, looked up): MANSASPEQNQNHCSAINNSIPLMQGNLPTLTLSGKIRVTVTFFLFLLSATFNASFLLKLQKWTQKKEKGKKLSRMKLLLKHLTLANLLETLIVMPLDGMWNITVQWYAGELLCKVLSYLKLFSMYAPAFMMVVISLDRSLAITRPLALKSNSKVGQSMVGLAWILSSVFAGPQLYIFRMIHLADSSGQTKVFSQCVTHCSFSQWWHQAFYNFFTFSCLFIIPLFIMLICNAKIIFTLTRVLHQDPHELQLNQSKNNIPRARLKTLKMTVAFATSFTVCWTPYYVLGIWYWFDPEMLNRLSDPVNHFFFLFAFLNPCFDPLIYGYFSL
Sequence of KiSS-1 receptor (Homo sapiens) (Q969F8 whole entry, looked up): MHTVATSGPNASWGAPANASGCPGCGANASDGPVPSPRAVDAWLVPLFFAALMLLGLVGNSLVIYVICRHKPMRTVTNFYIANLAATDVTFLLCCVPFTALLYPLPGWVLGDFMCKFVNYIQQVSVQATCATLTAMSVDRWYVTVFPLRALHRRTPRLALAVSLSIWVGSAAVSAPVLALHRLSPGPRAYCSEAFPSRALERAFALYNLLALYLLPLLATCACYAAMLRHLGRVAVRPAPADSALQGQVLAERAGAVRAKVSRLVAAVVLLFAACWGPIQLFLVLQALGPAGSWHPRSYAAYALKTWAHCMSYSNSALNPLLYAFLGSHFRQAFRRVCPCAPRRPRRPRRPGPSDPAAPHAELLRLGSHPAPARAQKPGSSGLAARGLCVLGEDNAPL

Consider `Nc1cc(C(Cl)=C(Cl)Cl)c(S(N)(=O)=O)cc1S(N)(=O)=O`, for which the Potency result in [1], in assay [2], in [3], in [4], in [5] and in [6] was “inactive” throughout. In addition, the Potency result in assay [7], in assay [8], in assay [9], in assay [10], in assay [11] and in assay [12] was “inactive” each time. Further, the Potency result in assay [13], in assay [14], in [15], in [16], in assay [17] and in assay [18] was “inactive” in each case.

In the case of `O=C1NC(=O)[C@@]2(CCOc3ccc(F)cc32)N1`, the Potency result in [1], in assay [2], in assay [3], in [4], in assay [5] and in [6] was “inactive” in each case. The Potency result in assay [7], in assay [8], in [9], in [12], in assay [13] and in assay [14] was “inactive” in each case. Besides, the Potency result in [15], in [16] and in assay [18] was “inactive” in each case. Besides, the Potency in assay [10] was 0.818 µM (active); in assay [11], 3.01 µM (active); in assay [17] it was 0.11 µM (active).

With `C[Si](C)O[Si](C)(C)O[Si](C)(C)O[Si](C)C`, the Potency entry in assay [1], in assay [2], in assay [3], in [4], in assay [5] and in assay [6] was “inactive” each time. The Potency entry in assay [7], in assay [8], in assay [9], in [10], in [11] and in assay [12] was “inactive” in each case. Also, the Potency entry in [13], in [15], in assay [16], in [17] and in assay [18] was “inactive” each time.

For the molecule `COCCOCCOCCOCCOC`, the Potency entry in assay [1], in [2], in assay [3], in assay [4], in [5] and in assay [6] was “inactive” in each case. Moreover, the Potency entry in assay [7], in assay [8], in assay [9], in [10], in assay [12] and in assay [13] was “inactive” each time. The Potency result in [14], in assay [15], in assay [16], in assay [19] and in [17] was “inactive” throughout.

As to `CC(C)(C)NCCO`, the Potency entry in [1], in assay [2], in assay [3], in assay [4], in assay [5] and in assay [6] was “inactive” in each case. Moreover, the Potency result in [7], in assay [8], in assay [9], in assay [10], in assay [11] and in assay [12] was “inactive” in each case. In addition, the Potency result in [13], in assay [14], in [15], in assay [16], in assay [19] and in [17] was “inactive” each time. For the same molecule, the Potency result in assay [18] is “inactive”.

`C1CSCCS1`: the Potency entry in [1], in [2], in assay [3], in assay [4], in [5] and in assay [6] was “inactive” in each case. For the same molecule, the Potency entry in assay [7], in [8], in assay [9], in assay [10], in assay [11] and in assay [12] was “inactive” throughout. Further, the Potency result in assay [13], in assay [14], in assay [15], in [16], in [19] and in assay [17] was “inactive” in each case. Besides, the Potency result in [18] was “inactive”.

For `CC(C)(C)c1ccc(O)c(C(C)(C)C)c1`, the Potency in assay [1] was 27.2 µM (active) and 43.3 µM (active); in [2], 9.65 µM (active) and 61.1 µM (active); in assay [7], 45.8 µM (active); in assay [10], 23.7 µM (active); in assay [11] it was 34.5 µM (active) and 27.5 µM (active). For the same molecule, the Potency result in assay [3], in [4], in [5], in assay [6], in assay [8] and in assay [9] was “inactive” in each case. For the same molecule, the Potency result in [13], in assay [16] and in assay [17] was “inactive” in each case.
